Results on 7 compounds are retold here after PubChem BioAssay (NCATS).

SMILES strings stand for the structures. Unmarked numbers belong to inactive results. Records with an inconclusive call do not appear. Calls of active or inactive are those of the source. Unless noted, calls follow the shape of the dose curve; as a rule, active = well fitted curve in either direction with a large enough effect (not every such curve was filed as active); inconclusive = small, poorly fitted or top-dose-only effect, or another doubt; inactive = flat fitted curve, though single readings scatter. Bounds are passed on as bounds.

Assay [1] is described as follows: AP1 Signaling Pathway (AID 357). Also: % is scaled to controls: 0 for no effect and ±100 for the full control effect. The conditions noted are these: ME-180 AP-1-bla reporter, EGF-induced, beta-lactamase ratio, 5 h; at 17.2 µM (top of the series) unless noted. The method, boiled down: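 Cells are seeded overnight, exposed to compound titrations and an EC50 level of EGF for 5 hours at 37 °C, then loaded with CCF4 dye for 2.5 hours. Beta-lactamase activity under the AP-1 element is read as a blue/green ratio.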

Assay [2] can be described thus: Stat Signaling Pathway (AID 446).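 Also: ME-180 cervical cancer cells given 40 pM IL-6 alongside compound; SIE-controlled beta-lactamase reporter measured as 460/530 nm FRET emission ratio; % is scaled to controls: 0 for no effect and ±100 for the full control effect.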 The conditions noted are these: ME-180 SIE beta-lactamase reporter, IL-6 stimulated, 5 h; at 17.2 µM (top of the series) unless noted. The method, boiled down:
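Compound effects on IL-6-induced STAT reporter activity were measured in ME-180 cells. After overnight culture, cells were co-treated with 40 pM IL-6 for 5 hrs before beta-lactamase substrate loading at room temperature.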

Assay [3] concerns the target Glucocorticoid receptor (Homo sapiens) (UniProt P04150). As to the kind of experiment: GR-GFP Redistribution (AID 450;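 active = compounds whose dose series gives a full or clear partial fitted curve of increased nuclear translocation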; also: potency is read from the fitted curve at half-maximal effect). The conditions noted are these: U2OS GR-GFP nuclear translocation, laser cytometry, 2 h; series mostly up to 20.6 µM.
Assay [4] shares this target. As to the kind of experiment: GR-EFC Redistribution (AID 451; calls by dose curve; also: potency is read from the fitted curve at half-maximal effect). The conditions noted are these: CHO-K1 GR-EFC translocation, beta-gal luminescence, 2 h. Summed up: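 Translocation of GR-ED fusion to nuclear EA restores b-gal, read by luminescence after 1 h room-temperature detection. Engineered CHO-K1 biosensor cells, 1,000/well, exposed 2 h at 37 C to titrations up to 46 uM final.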

For assay [5], the target named is Mitogen-activated protein kinase 10 (Mus musculus) (UniProt Q61831). As to the kind of experiment: JNK3 AlphaScreen Assay (AID 530).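 Also: kinase came from lysate of stimulated human HepG2 cells; signal reports phosphorylation of biotinylated GST-cJun 1-79 at Ser73 with 10 µM ATP; % is scaled to controls: 0 for no effect and ±100 for the full control effect.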 The conditions noted are these: JNK3 lysate, c-Jun phosphorylation; series mostly up to 57.1 µM. Summed up: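 Kinase buffer: 20 mM Tris-HCl pH 7.6, 10 mM MgCl2, 1 mM DTT, 0.1 mM Na3VO4, 0.01% Tween-20; ATP 10 uM. Substrate biotin-GST-cJun(1-79), enzyme from activated HepG2 lysates. Detection by Ser73 phospho-antibody AlphaScreen.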
Background: Bead proximity is the source of the signal in Alpha formats.

Assay [6] has as its target 3',5'-cyclic-AMP phosphodiesterase 4B (Homo sapiens) (UniProt Q07343). As to the kind of experiment: qHTS Assay for Inhibitors of PDE-IV (AID 607; active = well fitted activation curve with a large enough effect in the main read-out, with a control signal flat, not every such curve was filed as active; also: % of control where 0% means no effect). The conditions noted are these: HEK293 ACTOne CNG channel cells, membrane potential fluorescence; series mostly up to 22.9 µM. Summed up: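 ACTOne HEK293 cells carry a modified cAMP-gated CNG channel and express endogenous PDE4; plated 1000 cells/well, compounds up to 22.9 uM final. Membrane-potential dye fluorescence (ex 535/em 590) was read; parental cells received 10 uM forskolin + 100 uM RO 20-1724.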
Background: Quantitative high-throughput screening tests each substance at several concentrations.

Assay [7] can be described thus: qHTS Assay for Identification of Small Molecule Agonists for Hypoxia Response Element Signaling Pathway (AID 914; active = well fitted activation curve with a large enough effect in the signal ratio, with a control signal flat, not every such curve was filed as active; the % refers to the signal ratio; also: % of control where 0% means no effect). The conditions noted are these: ME-180 (cervical carcinoma) HRE-bla reporter, beta-lactamase ratio, CoCl2, 17 h; activation: active compounds read high. Summed up: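 Read-out: CCF4 FRET ratio of 460nm to 530nm emission (excitation 405nm) after 2.5 hours at room temperature, taken from HRE-bla ME-180 cells that had been exposed to compound and EC50 CoCl2 for 17 hours.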

Assay [8] is described as follows: qHTS Assay for Identification of Small Molecule Antagonists for NFkB Signaling Pathway (AID 895; active = well fitted inhibition curve with a large enough effect in the signal ratio, with a control signal flat, not every such curve was filed as active; the % refers to the signal ratio; also: potency is read from the fitted curve at half-maximal effect). The conditions noted are these: NFkB beta-lactamase reporter cells, FRET ratio 460/530, stimulated with 10 pM TNF alpha; series mostly up to 38.3 µM. Summed up: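 Beta-lactamase reporter read-out (460 and 530 nm emission ratio, 405 nm excitation, 2 hrs substrate loading RT) after 5 hr stimulation with 10 pM TNF alpha in compound-treated NFkB-bla ME-180 cells in low-serum medium.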

Assay [9] can be described thus: qHTS Assay for Identification of Small Molecule Agonists for Thrombopoietin (TPO) Signaling Pathway (AID 917; active = well fitted curve in the direction sought with a large enough effect; an effect the other way counts as inactive or inconclusive; also: % is scaled to controls: 0 for no effect and ±100 for the full control effect). The conditions noted are these: TPO signaling pathway reporter cells, agonist qHTS, stimulated with TPO at its EC50; series mostly up to 38.5 µM. Summed up: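 Stimulation at the TPO EC50 (26 pM final) was used to detect activators. Ba/F3 mouse cells bearing human TPO receptor and a luciferase reporter under the Glycoprotein IIb promoter were exposed to compounds for 24 hrs at 37 C.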

Assay [10] has as its target Pyruvate kinase (Leishmania mexicana) (UniProt Q27686). As to the kind of experiment: qHTS Validation Assay for Inhibitors of Leishmania Mexicana Pyruvate Kinase (AID 945; active = well fitted curve in the direction sought with a large enough effect; an effect the other way counts as inactive or inconclusive;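 also: 0% = DMSO only neutral control wells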). The conditions noted are these: purified L. mexicana pyruvate kinase, enzyme activity, E451W mutant enzyme; series mostly up to 57.5 µM. Summed up:
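Substrate mix (0.5 mM PEP, 0.1 mM ADP, 7 mM MgCl2, 50 mM KCl, pH 7.2 imidazole) received compound by pin tool, then 0.2 nM LmPYK E451W. After 1 h at room temperature, PKLight was added and luminescence measured.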

Assay [11] has as its target Pyruvate kinase PKM (Homo sapiens) (UniProt P14618). As to the kind of experiment: qHTS Assay for Activators of Human Muscle Pyruvate Kinase (AID 954; active = well fitted curve in the direction sought with a large enough effect, not every such curve was filed as active;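 also: 0% = uninhibited enzyme and -100% = no enzyme or full thiadiazolimine inhibition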). The conditions noted are these: purified human muscle pyruvate kinase, luciferase-coupled luminescence, 1 h; series mostly up to 57.5 µM. The method, boiled down: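 A coupled luminescent readout tracked ATP made from ADP by purified PKM2. Final conditions included 0.1 nM enzyme, PEP and ADP at 0.5 and 0.1 mM, pH 7.2 imidazole buffer with BSA, and a one-hour room-temperature reaction.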

For assay [12], the target named is Alpha-galactosidase A (Homo sapiens) (UniProt P06280). As to the kind of experiment: Counterscreen for Glucocerebrosidase Inhibitors: qHTS Assay for Human alpha-Galactosidase at pH 4.5 (AID 992; active = well fitted curve in the direction sought with a large enough effect; an effect the other way counts as inactive or inconclusive; also: 0% is about no effect). The conditions noted are these: purified enzyme, fluorogenic substrate; series mostly up to 76.9 µM. Summed up: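 Citrate buffer pH 4.5, Tween-20 0.005%. Enzyme 2 nM, substrate 80 uM, 20 min RT. Stop pH 10. Fluorescence Ex 365/Em 440. AC50 by Hill fit.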
For orientation: A counterscreen serves to expose hits that act by an unwanted route or on another target.

For assay [13], the target named is alpha-glucosidase (Oryza sativa, rice) (UniProt Q653V4). As to the kind of experiment: Counterscreen for Glucocerebrosidase Inhibitors: qHTS Assay for Rice alpha-Glucosidase at pH 5.0 (AID 997; active = well fitted curve in the direction sought with a large enough effect; an effect the other way counts as inactive or inconclusive;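 also: 0% = full activity with enzyme and -100% = basal without enzyme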). The conditions noted are these: rice alpha-glucosidase enzyme activity; series mostly up to 76.9 µM. The method, boiled down: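 Endpoint fluorogenic assay at pH 5.0: compounds (0.7 nM to 77 uM) titrated against 4 nM rice enzyme and 400 uM 4-MU-alpha-glucoside for 20 min at room temperature; NaOH/glycine stop, read ex 365/em 440 nm, Hill-fitted AC50.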

Chain of Glucocorticoid receptor (Homo sapiens) (P04150 whole entry, looked up, the tested form may be a part): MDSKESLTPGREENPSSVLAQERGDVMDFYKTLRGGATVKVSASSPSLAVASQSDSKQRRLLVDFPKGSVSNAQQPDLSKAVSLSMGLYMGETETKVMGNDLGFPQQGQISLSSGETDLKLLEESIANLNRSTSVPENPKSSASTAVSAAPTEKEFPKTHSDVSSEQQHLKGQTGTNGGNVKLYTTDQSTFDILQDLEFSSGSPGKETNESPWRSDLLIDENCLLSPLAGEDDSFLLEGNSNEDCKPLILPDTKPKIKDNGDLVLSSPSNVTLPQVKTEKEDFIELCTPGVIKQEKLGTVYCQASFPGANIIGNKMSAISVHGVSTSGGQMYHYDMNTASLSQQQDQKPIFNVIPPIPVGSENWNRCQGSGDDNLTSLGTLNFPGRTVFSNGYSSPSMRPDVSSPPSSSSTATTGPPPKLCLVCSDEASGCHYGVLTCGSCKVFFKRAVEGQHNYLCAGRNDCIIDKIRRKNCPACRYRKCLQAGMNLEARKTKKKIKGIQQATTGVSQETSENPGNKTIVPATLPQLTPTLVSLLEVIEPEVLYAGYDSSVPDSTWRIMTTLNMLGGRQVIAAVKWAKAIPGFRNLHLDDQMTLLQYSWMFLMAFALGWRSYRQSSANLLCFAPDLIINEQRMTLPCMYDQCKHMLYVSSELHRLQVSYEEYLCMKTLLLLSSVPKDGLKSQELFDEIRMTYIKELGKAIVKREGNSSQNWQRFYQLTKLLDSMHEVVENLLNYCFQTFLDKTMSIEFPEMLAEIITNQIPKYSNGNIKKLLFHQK
Chain of 3',5'-cyclic-AMP phosphodiesterase 4B (Homo sapiens) (Q07343 whole entry, looked up): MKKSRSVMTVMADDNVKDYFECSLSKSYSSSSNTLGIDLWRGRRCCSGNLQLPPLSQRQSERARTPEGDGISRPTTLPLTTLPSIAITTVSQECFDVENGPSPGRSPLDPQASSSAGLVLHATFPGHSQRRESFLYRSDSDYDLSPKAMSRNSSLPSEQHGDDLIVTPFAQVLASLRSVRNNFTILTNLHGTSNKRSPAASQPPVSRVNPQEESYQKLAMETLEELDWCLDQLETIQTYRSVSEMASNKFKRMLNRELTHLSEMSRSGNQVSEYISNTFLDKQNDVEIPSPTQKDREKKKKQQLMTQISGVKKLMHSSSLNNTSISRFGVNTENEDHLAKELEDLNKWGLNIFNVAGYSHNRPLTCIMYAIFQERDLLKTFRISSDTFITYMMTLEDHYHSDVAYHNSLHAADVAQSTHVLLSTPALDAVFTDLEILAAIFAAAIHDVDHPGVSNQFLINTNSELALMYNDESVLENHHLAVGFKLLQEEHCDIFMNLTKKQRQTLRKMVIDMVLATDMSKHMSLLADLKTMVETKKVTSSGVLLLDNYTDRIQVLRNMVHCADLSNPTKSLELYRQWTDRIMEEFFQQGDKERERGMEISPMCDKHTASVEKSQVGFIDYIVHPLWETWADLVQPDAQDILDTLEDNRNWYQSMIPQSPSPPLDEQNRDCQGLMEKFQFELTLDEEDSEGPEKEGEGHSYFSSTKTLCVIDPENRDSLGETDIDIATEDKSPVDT
Chain of Pyruvate kinase (Leishmania mexicana) (Q27686 2-499 E452W): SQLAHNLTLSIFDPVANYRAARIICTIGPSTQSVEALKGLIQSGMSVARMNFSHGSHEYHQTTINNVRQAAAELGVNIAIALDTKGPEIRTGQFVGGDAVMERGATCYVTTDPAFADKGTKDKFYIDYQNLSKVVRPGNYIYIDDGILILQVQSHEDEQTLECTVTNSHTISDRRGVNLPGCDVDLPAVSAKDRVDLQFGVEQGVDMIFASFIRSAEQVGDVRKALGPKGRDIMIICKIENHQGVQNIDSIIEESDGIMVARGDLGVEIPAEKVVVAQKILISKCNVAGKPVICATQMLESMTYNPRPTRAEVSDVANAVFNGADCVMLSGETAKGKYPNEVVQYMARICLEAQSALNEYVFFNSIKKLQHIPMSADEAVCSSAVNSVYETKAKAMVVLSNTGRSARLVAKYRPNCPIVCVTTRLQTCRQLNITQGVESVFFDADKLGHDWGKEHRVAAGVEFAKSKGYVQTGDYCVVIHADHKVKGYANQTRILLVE
Chain of Alpha-galactosidase A (Homo sapiens) (P06280 whole entry, looked up): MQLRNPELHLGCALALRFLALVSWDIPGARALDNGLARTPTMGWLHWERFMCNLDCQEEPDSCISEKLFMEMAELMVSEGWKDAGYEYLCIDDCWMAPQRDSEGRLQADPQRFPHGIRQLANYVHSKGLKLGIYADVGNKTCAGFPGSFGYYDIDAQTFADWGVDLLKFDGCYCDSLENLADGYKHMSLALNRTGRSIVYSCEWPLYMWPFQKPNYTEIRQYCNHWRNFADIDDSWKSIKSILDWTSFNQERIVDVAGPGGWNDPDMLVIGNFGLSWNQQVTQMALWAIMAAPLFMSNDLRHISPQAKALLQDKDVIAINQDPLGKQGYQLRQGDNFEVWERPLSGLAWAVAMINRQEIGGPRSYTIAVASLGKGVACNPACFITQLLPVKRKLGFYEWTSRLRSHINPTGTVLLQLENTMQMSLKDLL
Chain of Pyruvate kinase PKM (Homo sapiens) (P14618 whole entry, looked up): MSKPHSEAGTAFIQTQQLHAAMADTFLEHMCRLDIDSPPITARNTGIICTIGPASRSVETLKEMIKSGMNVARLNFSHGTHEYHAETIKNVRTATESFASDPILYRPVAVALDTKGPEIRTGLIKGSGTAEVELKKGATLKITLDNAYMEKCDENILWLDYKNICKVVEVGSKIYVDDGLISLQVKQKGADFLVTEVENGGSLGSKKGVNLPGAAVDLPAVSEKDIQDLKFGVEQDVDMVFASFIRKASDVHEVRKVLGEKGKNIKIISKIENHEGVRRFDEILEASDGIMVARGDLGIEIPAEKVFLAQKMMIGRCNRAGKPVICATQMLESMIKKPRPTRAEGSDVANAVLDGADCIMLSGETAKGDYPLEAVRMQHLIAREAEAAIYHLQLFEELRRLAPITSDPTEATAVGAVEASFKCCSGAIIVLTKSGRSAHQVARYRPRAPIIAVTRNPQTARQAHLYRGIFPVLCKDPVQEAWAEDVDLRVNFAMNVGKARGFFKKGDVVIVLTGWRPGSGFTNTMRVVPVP

With `CC(=O)O[C@]12CC[N@+]3(C)CCCC[C@@H]3[C-]1Nc1ccccc12`, the activity change, negative = inhibition in [1] was 2.61% [at 7.69 µM]; in assay [5] it was 4.94% [at 11.4 µM]. Besides, in [2], the activity, negative = inhibition was 1.87% [at 7.69 µM]. Moreover, the Potency in assay [3] was more than 46 µM; in assay [4], more than 9.22 µM. Moreover, in assay [6], the Potency entry is “inactive”. Also, the activation in [7] was 4.44%.
For the compound `COc1ccccc1N1CCN(CCCCOc2ccc(F)cc2)CC1`, the activity change, negative = inhibition in assay [1] was 18.8%. Moreover, in [2], the activity, negative = inhibition was 5.73%. The Potency in assay [3] is more than 20.6 µM.
The corresponding values for `COc1cccc(C2=CC(c3ccc(N(C)C)cc3)n3nnnc3N2)c1` (stereo unspecified) are -12.2%, 14.4% and more than 20.6 µM.
Regarding `CCOC(=O)C1=C(C)NC(C)=C(C(=O)OC)[C@@H]1c1cccc(Cl)c1Cl`, the activity change, negative = inhibition in assay [1] was -13.1%. For the same compound, in assay [2], the activity, negative = inhibition is -13.3%. In addition, the Potency in assay [3] and in assay [4] was more than 20.6 µM in each case. Moreover, in assay [5], the Potency entry was “inactive”.
In the case of `CC(C)Cc1nc(N2CCN(C(=O)Cc3ccccc3)CC2)c(C#N)c2c1COC(C)(C)C2`, the activity change, negative = inhibition in [1] is -5.38%. Further, in assay [2], the activity, negative = inhibition is -23.7%. Also, in assay [3], the Potency is more than 20.6 µM.
For `C=CCNc1nnc(SC2CC(=O)N(c3ccc(OC)cc3)C2=O)s1` (stereo unspecified), in [1], the activity change, negative = inhibition was -11.6%. The activity, negative = inhibition in [2] is -1.82%. Besides, the Potency in assay [3] was more than 20.6 µM.
Consider `C[C@@]12CCC(=O)C=C1CC[C@@H]1[C@@H]2[C@H](O)C[C@]2(C)[C@@H]1CC[C@]2(O)C(=O)COC(=O)CCC(=O)O`, for which the activity change, negative = inhibition in assay [1] was -0.329% [at 38 µM]. For the same compound, in assay [2], the activity, negative = inhibition is -14.6% [at 38 µM]. Besides, the Potency in assay [3] is 0.112 µM (active); in [4], 1.12 µM (active); in assay [8], 0.224 µM (active). The Potency result in assay [5], in assay [6], in [9] and in [10] was “inactive” throughout. The outcome in [11], in assay [12] and in [13] was inactive.
